The list is not random: actives were taken first. Their share in the collection is about 4.8%.
USP2a block – qHTS Assay for Inhibitors of Ubiquitin-specific Protease USP2a Using CHOP2 as the Reporter. hit rate 0.01% among 330,000. Potency, µM (top dose mostly 38.3 µM), usual class: inhibitors. USP2 core, Ub-CHOP2 coupled fluorogenic reporter, 485/531
Target sequence (O75604 whole entry, looked up): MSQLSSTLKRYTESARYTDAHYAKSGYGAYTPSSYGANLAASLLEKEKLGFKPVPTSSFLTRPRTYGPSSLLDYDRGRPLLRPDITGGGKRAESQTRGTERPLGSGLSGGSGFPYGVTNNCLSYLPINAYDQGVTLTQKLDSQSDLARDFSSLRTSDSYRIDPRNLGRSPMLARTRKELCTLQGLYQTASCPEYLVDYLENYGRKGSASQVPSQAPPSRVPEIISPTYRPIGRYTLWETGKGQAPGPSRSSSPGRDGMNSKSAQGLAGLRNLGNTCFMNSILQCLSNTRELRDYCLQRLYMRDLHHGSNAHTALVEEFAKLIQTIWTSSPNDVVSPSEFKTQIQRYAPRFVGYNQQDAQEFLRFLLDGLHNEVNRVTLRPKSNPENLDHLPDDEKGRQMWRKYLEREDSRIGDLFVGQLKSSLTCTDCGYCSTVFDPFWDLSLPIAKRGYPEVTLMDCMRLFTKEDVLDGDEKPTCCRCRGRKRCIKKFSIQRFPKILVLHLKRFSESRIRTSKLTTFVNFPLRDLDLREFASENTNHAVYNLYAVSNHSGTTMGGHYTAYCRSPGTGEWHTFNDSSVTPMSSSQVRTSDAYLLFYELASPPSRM
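USP2 core (10nM final) preincubated 30min RT with compound in 20mM Tris-HCl pH 8.0, 2mM CaCl2, 2mM beta-mercaptoethanol, 0.05% CHAPS; 25nM Ub-CHOP2 plus 25nM reporter substrate added, fluorescence (Ex485/Em531) read after 60min.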
USP1-UAF1 inh – Inhibitors of USP1/UAF1: Primary Screen; Ubiquitin carboxyl-terminal hydrolase 1 (Homo sapiens), O94782; Potency, µM (top dose mostly 57.1 µM), actives largely listed as inhibitors; hit rate 0.23% among 390,000; recombinant USP1/UAF1, Ub-Rhodamine cleavage fluorescence; AID 743255, 2014; note: nearly all actives have a fitted effect of over 60% in size
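USP1/UAF1 complex at 1 nM was preincubated with compound for 15 min at room temperature, then Ub-Rho substrate (150nM final) was added. Fluorescence (480/540 nm) was read kinetically, 6 reads every 60 seconds.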
ATXN viability – Viability Counterscreen for Primary qHTS for Inhibitors of ATXN expression. hit rate 0.49% among 400,000. Potency, µM (doses to about 56.7 µM), hits mostly cytotoxic. S2 cells (HEK-293 line with an ATXN2-luciferase reporter) viability, CellTiter-Fluor protease fluorescence, 24 h; note: nearly all actives have a fitted effect of over 40% in size
IL1B secr inh – qHTS for Inhibitors of Inflammasome Signaling: IL-1-beta AlphaLISA Primary Screen | THP-1 LPS/ATP IL-1B secretion, AlphaLISA, 16 h; stronger effect = lower value | activity change, % at 57.5 µM | hit rate 4.7% among 360,000 | AID 743279, 2014; in the data active = activity change below about -50%; inconclusive = mostly about -30% to -49%
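Secreted IL-1B measured by AlphaLISA bead assay after 16 h compound exposure of THP-1 cells; compounds (final up to 57.5 uM) added 1 h before LPS (250 ng/mL) and ATP (1.25 mM) stimulation; lower signal means less secretion.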
ATXN2 expr inh – Primary qHTS for Inhibitors of ATXN expression | HEK-293 ATXN2-luciferase reporter, luminescence, 24 h | hit rate 0.72% among 360,000 | Potency, µM (top dose mostly 57 µM), usual class: inhibitors; note: nearly all actives have a fitted effect of over 55% in size
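qHTS (up to 57 uM final) was run with 24 h compound exposure of reporter cells at 37 °C. Each well was multiplexed: SteadyGlo luminescence measured ATXN2-luciferase expression after a fluorogenic Gly-Phe-AFC viability readout (25 uM final).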
Of the large screens only hits and unclear results are named; the others gave an inactive call; ! = not active in a repeat. Unless noted, calls come from the whole dose curve; as a rule, active = well fitted curve in the direction sought with a large enough effect; inconclusive = small, poorly fitted or top-dose-only effect, or another doubt; inactive = no such curve, though single readings can be large; an effect the other way counts as inactive or inconclusive.

CCS(=O)(=O)N1CC(CC#N)(n2cc(-c3ncnc4[nH]ccc34)cn2)C1	none (no result: USP2a block, USP1-UAF1 inh, ATXN viability, IL1B secr inh)
COCCCN(C(=S)Nc1cc(Cl)cc(Cl)c1)C(C)c1ccncc1 (stereo not drawn)	IL1B secr inh -68.1
COC(=O)c1ccc(/C(O)=C(\C#N)c2nc3ccccc3s2)cc1	IL1B secr inh -77.4
CCN1CCN(c2ccc(S(=O)(=O)N3CCCCC3)cc2NC(=O)/C=C/c2ccc([N+](=O)[O-])cc2)CC1	ATXN viability inconclusive, IL1B secr inh -99, ATXN2 expr inh 32µM
N#Cc1c(N2CCN(C(=O)c3ccco3)CC2)nc(-c2ccccc2)c2c1CCCC2	ATXN viability inconclusive, IL1B secr inh -52, ATXN2 expr inh inconclusive
Cc1nc2nc(-c3ccc(F)cc3)cn2nc1C	none (no result: ATXN viability, ATXN2 expr inh)
COc1cc(C(=O)OCCN2CCOCC2)cc(OC)c1OC	none
CC(C)N1CC2(CC(c3ccccc3C(F)(F)F)=NO2)CN1C(=O)c1ccco1 (stereo not drawn)	none (no result: USP2a block)
CCOc1ccc(-c2noc(-c3csc([C@@H]4O[C@H](CO)[C@H](O)[C@H](O)[C@H]4O)n3)n2)cc1	none (no result: USP2a block, USP1-UAF1 inh)
COc1ccc(CN=Cc2[nH]c3ccc(Br)c(Cl)c3c2O)cc1	USP1-UAF1 inh 14µM
O=C(O)CSc1c(-c2ccccc2)c2cc(Cl)ccc2[nH]c1=O	none
COc1ccc(CNCC(O)(c2ccc(F)cc2)c2ccc(F)cc2)cc1	IL1B secr inh -89.3
CN(CC(=O)Nc1ccccc1Cl)C(=O)COC(=O)c1ccc(Cl)nc1	none
O=C(NCC1CCCO1)c1cc(-c2ccccc2)on1 (stereo not drawn)	IL1B secr inh -79.9
O=C1/C(=C\c2cccnc2)SC(=S)N1C1CCS(=O)(=O)C1 (stereo not drawn)	ATXN viability inconclusive, IL1B secr inh -78.9, ATXN2 expr inh inconclusive
CCOC(=O)c1[nH]c(C)c(CCC(=O)Nc2ccc(N(CC)CC)cc2C)c1C	none (no result: USP2a block, IL1B secr inh)
CCn1c(-c2cccc(OC)c2)nc2cc(NC(C)=O)cc(C(=O)N3CCC[C@H]3C(=O)OC)c21	none (no result: USP2a block, USP1-UAF1 inh, IL1B secr inh, ATXN2 expr inh)
C[C@@H]1CN([C@@H](C)CO)C(=O)c2cc(NC(=O)CCC(F)(F)F)ccc2O[C@H]1CN(C)Cc1ccc(Cl)c(Cl)c1	ATXN viability inconclusive, IL1B secr inh inconclusive, ATXN2 expr inh inconclusive
COc1ccc(C(=O)C2CCCN(Cc3ccc4nonc4c3)C2)cc1OC (stereo not drawn)	none
CC(Cc1ccc(O)c(O)c1)C(C)Cc1ccc(O)c(O)c1 (stereo not drawn)	ATXN viability inconclusive, IL1B secr inh -74.6 (no result: USP2a block)
O=C(Nc1ccccc1C(=O)NC1CC1)c1ccc([N+](=O)[O-])o1	IL1B secr inh -93.3
O=C(/C=C/c1ccccc1)Nc1ccc2c(c1)OCCO2	IL1B secr inh inconclusive
O=c1[nH]c(N2CCOCC2)cc2ccccc12	USP1-UAF1 inh 10µM (no result: USP2a block, ATXN viability)
N#CCCN1CCN(C(=S)c2ccc(-c3cccc(Cl)c3)o2)CC1	ATXN viability inconclusive
CCN(CC)C(=O)[C@H]1C[C@H](CC(=O)NCc2cccc(C(F)(F)F)c2)C(=O)N2CCc3c([nH]c4cc(-c5ccco5)ccc34)[C@]12C	ATXN viability inconclusive, IL1B secr inh -58.0, ATXN2 expr inh inconclusive
O=C(Nc1ccc(OC(F)F)c(Cl)c1)C(c1ccccc1)c1ccccc1	IL1B secr inh -62.0, ATXN2 expr inh inconclusive
CCOc1ccc(NC(=O)c2ccc(-c3cccc(Cl)c3C)o2)cc1	USP1-UAF1 inh inconclusive (no result: USP2a block, IL1B secr inh)
COc1ccccc1CCNC(=O)C(C)Sc1nc(-c2ccccc2)cc(C(F)(F)F)n1 (stereo not drawn)	none (no result: USP2a block, IL1B secr inh)
Cc1cccc(NS(=O)(=O)c2nnc(NC(=O)C3CCCCC3)s2)c1	none
O=C1NC(=O)C(=Cc2ccc3nccc(-c4ccncc4)c3c2)S1	ATXN2 expr inh 6.85µM (no result: USP2a block, USP1-UAF1 inh, ATXN viability, IL1B secr inh)
O=C1N/C(=C/c2ccc(N3CCCC3)cc2)C(=O)N1c1ccccc1	ATXN viability inconclusive
CCOC(=O)c1ccc(NC(=O)Cn2ncc(Cl)c(Cl)c2=O)cc1	ATXN viability inconclusive, IL1B secr inh -100, ATXN2 expr inh inconclusive
COc1cc(=O)n2c(c1C(=O)NCc1ccc3c(c1)OCO3)CCN(C(=O)c1ccc(C)cc1)CC2	none (no result: USP2a block, USP1-UAF1 inh, IL1B secr inh, ATXN2 expr inh)
OC(c1ccc2c(c1)CN(Cc1cccn1-c1cccnc1)CCO2)C1CCCCC1 (stereo not drawn)	none (no result: USP2a block, USP1-UAF1 inh, IL1B secr inh, ATXN2 expr inh)
COC(=O)[C@@]12C[C@@H](CC(=O)NCc3cccc4ccccc34)C(=O)N(Cc3cccc4ccccc34)C1=CCC(C)(C)C2	none (no result: USP2a block, USP1-UAF1 inh, ATXN viability, ATXN2 expr inh)
Nc1nc(N)c(-c2ccccc2)s1	none (no result: USP2a block, USP1-UAF1 inh, IL1B secr inh)
COc1ccc(C(=O)C2CCCN(Cc3c(F)ccc(F)c3F)C2)c(OC)c1 (stereo not drawn)	IL1B secr inh -65.5
Cc1c(C(=O)N2CCOc3ccc(Cl)cc3C2)sc2ncnc(NCCc3ccccn3)c12	none (no result: USP2a block, USP1-UAF1 inh, IL1B secr inh, ATXN2 expr inh)
COC(=O)Cc1ccc(NC(=S)NCCSc2ccc(Cl)cc2)cc1	IL1B secr inh -57.0
C(=N\Nc1nc2ccccc2[nH]1)/c1ccncc1	none
CCN1CCN(c2ccc(S(=O)(=O)N3CCCCC3)cc2NC(=O)c2cccc(OC(F)F)c2)CC1	IL1B secr inh inconclusive
O=[N+]([O-])c1ccc(-c2nc(NCc3ccccc3)c3ccccc3n2)cc1	none
CC[C@H](CO)Nc1nc(NCc2ccccc2)c2ncn(C(C)C)c2n1	ATXN2 expr inh 24µM (no result: USP2a block, USP1-UAF1 inh, ATXN viability, IL1B secr inh)
N#CCc1ccc(NC(=O)/C=C/c2ccc([N+](=O)[O-])o2)cc1	USP2a block inconclusive, ATXN viability 13µM, IL1B secr inh -98, ATXN2 expr inh 8.9µM
CN(Cc1cccc(F)c1)C(=O)CN1CCN(S(=O)(=O)c2ccc3c(c2)OCCCO3)CC1	IL1B secr inh inconclusive
COc1ccc(C(=O)N/N=C/c2sc3ccccc3c2O)cc1	USP1-UAF1 inh inconclusive, ATXN2 expr inh inconclusive (no result: ATXN viability)
CN(C)c1ccc2cc(C(=O)N[C@@H](CCCN=C(N)CCl)C(=O)NCc3ccccc3)ccc2c1	ATXN2 expr inh 31µM (no result: USP2a block, USP1-UAF1 inh, ATXN viability, IL1B secr inh)
O=Cc1c(NCCN2CCCC2)c2ccccc2[nH]c1=O	none
Cc1ccc(C)c(S(=O)(=O)N2CCN(C(=O)CCC(=O)c3cc(C)sc3C)CC2)c1	ATXN viability inconclusive, IL1B secr inh -54
NC(Cc1ccc(C(F)(F)F)cc1)c1csc(NC(=O)Nc2ccccc2Cl)n1 (stereo not drawn)	ATXN viability inconclusive, IL1B secr inh -71.7, ATXN2 expr inh inconclusive (no result: USP2a block, USP1-UAF1 inh)
CCCC[C@@H]1Cc2[nH][nH]c(=O)c2[C@H](c2ccc(C(C)C)cc2)O1	IL1B secr inh -64.6 (no result: USP2a block, USP1-UAF1 inh)
OCCNCc1ccc(-c2ccccc2)cc1	ATXN2 expr inh inconclusive
O=C(Nc1ccc(N2CCN(C(=O)c3ccccc3)CC2)cc1)c1cc2ccccc2o1	IL1B secr inh -97
CCOC(=O)CSC1=NC(=O)/C(=C/c2ccc(Br)cc2)S1	IL1B secr inh -64
COc1ccc2c(c1)CC(N1CCN(C)CC1)c1cc(OC)ccc1S2 (stereo not drawn)	ATXN viability inconclusive, IL1B secr inh -93, ATXN2 expr inh 28µM (no result: USP2a block)
